Experimental data from PubChem BioAssay AID1159580 (chemical genetic matrix, 2015).
“And” between values parts separate entries of the source, which are not always exact repeats. Equal values may be shown once. In all, about 5,500 compounds went through this assay and about 2,000 (36%) were called active. Roughly 18% stayed inconclusive and do not appear here. Cut-off read from the data, not from the text of the source: active = normalized growth mostly below about 0.91 (no sharp cut-off); inconclusive = no clear call, values can overlap the other calls; inactive = mostly above about 0.92. The list shows a part of the results.

Experiment: chemical genetic growth profiling, strain panel (AID 1159580);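 note: tested at 20 µM; growth read once vehicle control cultures reached saturation at 30 °C; 1 = growth at the plate median or of vehicle wells; lower values mean less growth of the strain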
Conditions: S. cerevisiae deletion strains, growth OD

Measured: normalized growth

O=C1NCC2(CCN(CCc3ccccc3)CC2)O1
inactive: locus YAL013W, strain DEP1, hits give low values 1.02 | locus YAL021C, strain ccr4, hits give low values 0.973 | locus YAL026C, strain drs2, hits give low values 0.99 | locus YAL030W, strain snc1, hits give low values 1 | locus YAL040C, strain CLN3, hits give low values 1 | locus YBL061C, strain skt5, hits give low values 0.983 | locus YBR009C, strain hhf1, hits give low values 0.992 | locus YBR021W, strain FUR4, hits give low values 1.01 | locus YBR023C, strain chs3, hits give low values 0.993 | locus YBR171W, strain sec66, hits give low values 0.99 | locus YBR229C, strain ROT2, hits give low values 1.01 | locus YBR231C, strain swc5, hits give low values 0.985 | locus YBR279W, strain paf1, hits give low values 1.01 | locus YCL011C, strain gbp2, hits give low values 1.01 | locus YCL016C, strain dcc1, hits give low values 1.02 | locus YCL029C, strain bik1, hits give low values 1 | locus YCL061C, strain MRC1 (second series), hits give low values 1.01 | locus YCL069W, strain vba3, hits give low values 0.982 | locus YCR088W, strain abp1, hits give low values 1.01 | locus YDL005C, strain med2, hits give low values 0.987 | locus YDL035C, strain GPR1, hits give low values 1.01 | locus YDL040C, strain nat1, hits give low values 0.996 | locus YDL074C, strain BRE1, hits give low values 1.02 | locus YDL101C, strain DUN1, hits give low values 1.02 | locus YDL134C, strain PPH21, hits give low values 1 | locus YDL185W, strain tfp1, hits give low values 1.01 | locus YDL192W, strain arf1, hits give low values 1.01 | locus YDR001C, strain nth1, hits give low values 0.99 | locus YDR069C, strain doa4, hits give low values 0.983 | locus YDR101C, strain arx1, hits give low values 0.994 | locus YDR137W, strain rgp1, hits give low values 0.989 | locus YDR150W, strain NUM1, hits give low values 1 | locus YDR159W, strain sac3, hits give low values 0.989 | locus YDR162C, strain NBP2, hits give low values 1.01 | locus YDR195W, strain ref2 0.973 | locus YDR297W, strain sur2, hits give low values 1 | locus YDR318W, strain mcm21, hits give low values 1.01 | locus YDR334W, strain swr1, hits give low values 0.983 | locus YDR335W, strain msn5, hits give low values 0.971 | locus YDR363W, strain ESC2, hits give low values 1 | locus YDR388W, hits give low values 1 | locus YDR392W, strain spt3, hits give low values 1.02 | locus YDR502C, strain sam2, hits give low values 0.995 | locus YEL003W, strain gim4, hits give low values 0.99 | locus YEL037C, strain rad23, hits give low values 0.982 | locus YEL061C, strain CIN8 (second series), hits give low values 0.978 | locus YEL061C, strain CIN8, hits give low values 1 | locus YER002W, strain NOP16, hits give low values 1.01 | locus YER015W, strain faa2, hits give low values 1 | locus YER016W, strain bim1, hits give low values 1.01 | locus YER110C, hits give low values 1 | locus YER111C, strain swi4, hits give low values 0.992 | locus YER155C, strain BEM2 (second series), hits give low values 0.996 | locus YER155C, strain BEM2, hits give low values 1 | locus YER167W, strain BCK2, hits give low values 1 | locus YFR010W, strain ubp6, hits give low values 0.965 | locus YGL078C, strain dbp3, hits give low values 0.994 | locus YGL086W, strain mad1, hits give low values 0.993 | locus YGL167C, strain pmr1, hits give low values 0.982 | locus YGL173C, strain kem1, hits give low values 0.979 | locus YGL227W, strain vid30, hits give low values 1 | locus YGL240W, strain doc1, hits give low values 0.969 | locus YGL248W, strain PDE1, hits give low values 1.01 | locus YGL253W, strain hxk2, hits give low values 0.982 | locus YGR078C, strain PAC10, hits give low values 1.01 and 1.02 | locus YGR135W, strain pre9, hits give low values 0.999 | locus YGR229C, strain SMI1, hits give low values 1 | locus YGR252W, strain gcn5, hits give low values 0.944 | locus YHR013C, strain ard1, hits give low values 0.974 | locus YHR027C, strain rpn1, hits give low values 1 | locus YHR030C, strain SLT2, hits give low values 1.01 and 0.988 | locus YHR079C, strain IRE1 (second series), hits give low values 1.01 | locus YHR079C, strain IRE1, hits give low values 0.979 | locus YHR094C, strain hxt1, hits give low values 1 | locus YHR129C, strain ARP1, hits give low values 1.02 | locus YHR142W, strain chs7, hits give low values 0.966 | locus YHR200W, strain rpn10, hits give low values 0.994 | locus YIL066C, strain RNR3, hits give low values 1.01 | locus YIL073C, strain SPO22, hits give low values 1.01 | locus YIL125W, strain kgd1, hits give low values 0.998 | locus YIR030C, strain dcg1, hits give low values 0.994 | locus YJL092W, strain hpr5, hits give low values 0.997 | locus YJL095W, strain BCK1 (second series), hits give low values 0.993 | locus YJL095W, strain BCK1, hits give low values 1.04 and 0.982 | locus YJL115W, strain asf1, hits give low values 0.976 | locus YJL129C, strain trk1, hits give low values 0.967 | locus YJL134W, strain LCB3, hits give low values 1.01 | locus YJL154C, strain vps35, hits give low values 1 | locus YJL164C, strain tpk1, hits give low values 1.01 | locus YJL166W, strain qcr8, hits give low values 0.997 | locus YJL168C, strain set2, hits give low values 1.01 | locus YJL187C, strain SWE1 (second series), hits give low values 1.02 | locus YJR043C, strain POL32, hits give low values 1.02 | locus YJR066W, strain TOR1, hits give low values 0.913 | locus YJR075W, strain HOC1, hits give low values 1 and 0.995
